# Screens as filed in PubChem.
# CCHF vOTU inh: CCHFV vOTU protease inhibition; AID 651958; Pep-AMC fluorescence; inhibition, % at 11.5 µM; 0.55% of 370,000 active; further: 0% = vehicle wells with enzyme and 100% = no enzyme wells
# GDH-TPI counter-1: counter-screen for M. tuberculosis FBA inhibitors: GDH-TPI coupled enzymes. inhibition, % at 4.8 µM. GDH-TPI coupled enzyme counterscreen, NADH absorbance. AID 588335. 1.2% of 360,000 active;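 further: 0% = DMSO wells and 100% = wells lacking the enzyme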
# Mtb FBA inh: inhibitors of M. tuberculosis fructose-bisphosphate aldolase. purified M. tuberculosis FBA, fluorescence read-out. P9WQA3. AID 588726. 2.3% of 360,000 active. inhibition, % at 1 µM; in the data active means inhibition above about 27%;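 further: 0% = vehicle and 100% = reference inhibitor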
# Target sequence (P9WQA3 whole entry, looked up): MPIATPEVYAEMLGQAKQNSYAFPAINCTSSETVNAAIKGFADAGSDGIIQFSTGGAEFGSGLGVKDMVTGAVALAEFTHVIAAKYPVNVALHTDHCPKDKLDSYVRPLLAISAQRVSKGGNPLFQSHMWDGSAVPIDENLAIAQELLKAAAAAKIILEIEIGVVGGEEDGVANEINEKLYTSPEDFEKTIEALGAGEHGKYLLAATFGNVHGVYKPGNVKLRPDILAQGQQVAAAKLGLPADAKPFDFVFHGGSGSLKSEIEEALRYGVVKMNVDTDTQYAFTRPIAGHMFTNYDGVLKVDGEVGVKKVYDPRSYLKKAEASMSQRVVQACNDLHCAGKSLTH
# RecA splice inh: inhibitors of M. tuberculosis RecA intein splicing; P9WHJ3; cell-free RecA intein splicing, fluorescence; inhibition, % (concentration not given with the values); 0.75% of 290,000 active; in the data active means inhibition above about 30%;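 further: 0% = vehicle wells and 100% = reference inhibitor control wells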
# Mtb FBA confirm: confirmation of M. tuberculosis fructose-bisphosphate aldolase inhibitors; 78% of 5,600 active; inhibition, % at 1 µM; purified M. tuberculosis FBA, fluorescence read-out; shares compounds with Mtb FBA inh; AID 651616; in the data active means inhibition above about 27%;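 further: 0% = vehicle wells and 100% = reference inhibitor wells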
# GDH-TPI counter-2: inhibits GDH-TPI coupling enzymes, flagging Mtb FBA hits; shares compounds with Mtb FBA inh; GDH-TPI coupled enzyme counterscreen, fluorescence; inhibition, % at 1 µM; 81% of 5,600 active; AID 652141; in the data active means inhibition above about 10%
# * = called active by the depositor; . = not tested or not shown; + = active, no number. Hits are enriched below; roughly 4.2% of the tested compounds scored in any of these assays. Unless noted, no stated cut-off is given here; in the data, active means inhibition above about 30%; inactive means the rest.
SMILES,CCHF vOTU inh,GDH-TPI counter-1,Mtb FBA inh,RecA splice inh,Mtb FBA confirm,GDH-TPI counter-2
CCCCN(C)C(=O)Cn1nc(-c2ccc(Cl)cc2)ccc1=O,-8,3,77*,-2,46*,41*
Cc1ccccc1NC(=O)NC1(C(=O)NCC2CCCO2)CCCCC1 (centres undefined),13,4,0,4,.,.
CN(C)c1ccc(C(CNC(=O)Cc2cccc3ccccc23)N(C)C)cc1 (centres undefined),-6,5,2,-2,.,.
COc1cccc(NC(=O)c2cccc(S(=O)(=O)N3CCN(Cc4ccccc4)CC3)c2)c1,-6,-3,3,4,.,.
Cc1nnc2n(-c3ccccc3)c(=O)c3ccccc3n12,-6,-6,-2,-3,.,.
Cc1ccc(CSCc2nc3ccccc3[nH]2)cc1,8,1,2,1,.,.
CCN1CCN(c2oc(-c3ccc(OC)cc3)nc2C#N)CC1,-19,26,32*,-3,143*,119*
O=C(Cc1cccc2ccccc12)Nc1ccc(O)cc1C(=O)O,-8,4,32*,-27,4,1
c1coc(-c2ccnc(-n3cccc3)n2)c1,-10,2,31*,-1,147*,129*
COc1cc(C#Cc2c(-c3cncn3C)n(C)c3ccc(-c4ccc5cc[nH]c5c4)cc23)cc(OC)c1,5,23,35*,.,56*,46*
Cc1ccc(S(=O)(=O)NN=C2C(=O)C3CCC2C3Cl)cc1 (centres undefined),9,-3,-3,.,.,.
O=C(c1cc(Cl)cc(Cl)c1)N1CC[C@H]2[C@H](CCCN2Cc2cc(F)cc(F)c2)C1,7,.,.,.,.,.
CN(C)C=C1C(=O)c2ccccc2C1=O,7,9,3,4,.,.
CCOC(=O)NN1C(=O)c2ccccc2NC1c1ccc(OC)cc1OC (centres undefined),-53,3,42*,-3,180*,144*
CCN(CC)CCCNC(=O)c1cc2c(=O)n(CC)c3ccccc3c2s1,-72,9,72*,-1,+,+
O=S(=O)(c1ccccc1)N1N=C(c2ccc(Cl)cc2)CC1c1ccco1 (centres undefined),-1,-6,-2,.,.,.
Cn1c(=O)n(Cc2ccccc2)c2ccccc21,9,6,1,3,.,.
Cc1cc(C(=O)Nc2nc(C)c(C(=O)N(C)C)s2)ccc1[N+](=O)[O-],0,8,-2,-1,.,.
c1ccc(-c2nc3nc4ccccc4nc3n2CC2CCCO2)cc1 (centres undefined),-56,34*,84*,2,96*,72*
Cn1c(=O)ccc2ccccc21,-1,-2,-1,.,.,.
CC(Oc1ccc2c(-c3ccccc3)cc(=O)oc2c1)C(=O)NCCCN1CCOCC1 (centres undefined),1,13,-1,-2,.,.
NC(=O)c1ccc2nc(-c3ccccc3)c(-c3ccccc3)nc2c1,-12,23,15,-2,.,.
COC(=O)[C@]1(Cc2ccccc2)N[C@H](c2ccc(-c3ccc(F)cc3)cc2)[C@@H]2C(=O)N(C)C(=O)[C@@H]21,3,5,14,6,.,.
CCOC(=O)CCc1c(C)c2ccc(OCC(=O)N(CC)CC)c(C)c2oc1=O,-40,0,76*,0,18,20*
CCN1C(=O)C2(C(C#N)=C(N)Oc3c2c(C)nn3-c2ccccc2)c2ccccc21 (centres undefined),.,6,1,21,.,.
Nc1c(C(=O)NCc2ccco2)c2nc3ccccc3nc2n1CCc1ccccc1,-60,8,72*,-118,87*,72*
CCCc1cc(=O)oc2cc(C)cc(OC(C)C(=O)NCc3ccccn3)c12 (centres undefined),-31,13,65*,-2,+,+
O=C(O)c1ccccc1Nc1ccc([N+](=O)[O-])cc1,-6,7,-11,4,.,.
CNC(=O)C[C@@H]1C(=O)N(CCc2ccccc2)CC1(C)C,16,-1,-2,.,.,.
CSc1nnc(-c2cccn(Cc3cccc(Cl)c3)c2=O)o1,-98,1,87*,0,+,+
